Where “and” joins values, the source holds several entries; their conditions need not be identical. Identical values can stand only once. Hit rate of the full screen: of about 5,500 compounds, about 2,000 (36%) were called active. Roughly 18% stayed inconclusive and do not appear here. Rule as the data show it: active = normalized growth mostly below about 0.91 (no sharp cut-off); inconclusive = no clear call, values can overlap the other calls; inactive = mostly above about 0.92. This is one part of the list.
Experiment: chemical genetic growth profiling, strain panel (AID 1159580);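 also: tested at 20 µM; growth read once vehicle control cultures reached saturation at 30 °C; 1 = growth at the plate median or of vehicle wells; lower values mean less growth of the strain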
Conditions: growth OD

Measured: normalized growth

COc1ccc(CN(CCN(C)C)c2ccccn2)cc1
inactive: S. cerevisiae deletion strains, locus YJR066W, strain TOR1, active compounds read low 0.997 | S. cerevisiae deletion strains, locus YJR075W, strain HOC1, active compounds read low 0.979 | S. cerevisiae deletion strains, locus YKL009W, strain mrt4, active compounds read low 0.954 | S. cerevisiae deletion strains, locus YKL068W, active compounds read low 0.992 | S. cerevisiae deletion strains, locus YKL085W, strain MDH1 (second series), active compounds read low 0.978 | S. cerevisiae deletion strains, locus YKL085W, strain MDH1, active compounds read low 0.978 | S. cerevisiae deletion strains, locus YKL160W, strain elf1, active compounds read low 1.04 | S. cerevisiae deletion strains, locus YKL190W, strain CNB1, active compounds read low 0.996 | S. cerevisiae deletion strains, locus YKR001C, strain vps1, active compounds read low 0.994 | S. cerevisiae deletion strains, locus YKR026C, strain gcn3, active compounds read low 1.01 | S. cerevisiae deletion strains, locus YKR091W, strain srl3, active compounds read low 1 | S. cerevisiae deletion strains, locus YLL001W, strain dnm1, active compounds read low 1.01 | S. cerevisiae deletion strains, locus YLL026W, active compounds read low 1.02 | S. cerevisiae deletion strains, locus YLL041C, strain sdh2, active compounds read low 1.01 | S. cerevisiae deletion strains, locus YLR027C, strain aat2, active compounds read low 1.02 | S. cerevisiae deletion strains, locus YLR039C, strain RIC1, active compounds read low 0.996 | S. cerevisiae deletion strains, locus YLR058C, strain SHM2, active compounds read low 0.997 | S. cerevisiae deletion strains, locus YLR102C, strain apc9, active compounds read low 0.996 | S. cerevisiae deletion strains, locus YLR113W, strain HOG1, active compounds read low 1.01 | S. cerevisiae deletion strains, locus YLR221C, strain rsa3, active compounds read low 1.01 | S. cerevisiae deletion strains, locus YLR258W, strain gsy2, active compounds read low 1.03 | S. cerevisiae deletion strains, locus YLR262C, strain YPT6 (second series), active compounds read low 1.01 | S. cerevisiae deletion strains, locus YLR262C, strain YPT6, active compounds read low 0.992 | S. cerevisiae deletion strains, locus YLR268W, strain sec22, active compounds read low 0.963 | S. cerevisiae deletion strains, locus YLR320W, strain mms22, active compounds read low 1.02 | S. cerevisiae deletion strains, locus YLR330W, strain CHS5, active compounds read low 0.98 | S. cerevisiae deletion strains, locus YLR342W, strain FKS1 (second series), active compounds read low 0.995 | S. cerevisiae deletion strains, locus YLR342W, strain FKS1, active compounds read low 1.03 | S. cerevisiae deletion strains, locus YLR357W, strain rsc2, active compounds read low 1.03 | S. cerevisiae deletion strains, locus YLR370C, strain arc18, active compounds read low 1.02 | S. cerevisiae deletion strains, locus YLR371W, strain rom2, active compounds read low 0.972 | S. cerevisiae deletion strains, locus YLR384C, strain iki3, active compounds read low 1.02 | S. cerevisiae deletion strains, locus YLR418C, strain cdc73, active compounds read low 1 | S. cerevisiae deletion strains, locus YML016C, strain PPZ1, active compounds read low 0.997 | S. cerevisiae deletion strains, locus YML032C, strain rad52, active compounds read low 0.979 | S. cerevisiae deletion strains, locus YML120C, strain ndi1, active compounds read low 1.02 | S. cerevisiae deletion strains, locus YML124C, strain tub3, active compounds read low 0.991 | S. cerevisiae deletion strains, locus YMR058W, strain fet3, active compounds read low 1 | S. cerevisiae deletion strains, locus YMR078C, strain ctf18, active compounds read low 0.992 | S. cerevisiae deletion strains, locus YMR125W, strain sto1, active compounds read low 1.02 | S. cerevisiae deletion strains, locus YMR129W, active compounds read low 1.01 | S. cerevisiae deletion strains, locus YMR205C, strain PFK2, active compounds read low 1.02 | S. cerevisiae deletion strains, locus YMR223W, strain ubp8, active compounds read low 1.02 | S. cerevisiae deletion strains, locus YMR231W, strain pep5, active compounds read low 1.02 | S. cerevisiae deletion strains, locus YMR307W, strain GAS1, active compounds read low 1.01 | S. cerevisiae deletion strains, locus YNL067W, strain RPL9B, active compounds read low 0.996 | S. cerevisiae deletion strains, locus YNL071W, strain lat1, active compounds read low 1.02 | S. cerevisiae deletion strains, locus YNL128W, strain TEP1, active compounds read low 0.967 | S. cerevisiae deletion strains, locus YNL175C, strain NOP13, active compounds read low 1.01 | S. cerevisiae deletion strains, locus YNL183C, strain NPR1, active compounds read low 0.991 | S. cerevisiae deletion strains, locus YNL197C, strain WHI3, active compounds read low 0.966 | S. cerevisiae deletion strains, locus YNL209W, strain ssb2, active compounds read low 1.04 | S. cerevisiae deletion strains, locus YNL224C, strain SQS1, active compounds read low 0.988 | S. cerevisiae deletion strains, locus YNL233W, strain BNI4, active compounds read low 1 | S. cerevisiae deletion strains, locus YNL248C, strain rpa49, active compounds read low 1.05 | S. cerevisiae deletion strains, locus YNL250W, strain rad50, active compounds read low 0.985 | S. cerevisiae deletion strains, locus YNL271C, strain bni1, active compounds read low 0.992 | S. cerevisiae deletion strains, locus YNL298W, strain CLA4, active compounds read low 0.997 | S. cerevisiae deletion strains, locus YNL307C, strain MCK1, active compounds read low 0.986 | S. cerevisiae deletion strains, locus YNL322C, strain KRE1 (second series), active compounds read low 1.04 | S. cerevisiae deletion strains, locus YNR049C, strain mso1, active compounds read low 1.01 | S. cerevisiae deletion strains, locus YNR052C, strain pop2, active compounds read low 0.993 | S. cerevisiae deletion strains, locus YOL006C, strain TOP1, active compounds read low 1.04 | S. cerevisiae deletion strains, locus YOL012C, strain htz1 0.809 | S. cerevisiae deletion strains, locus YOL147C, strain pex11, active compounds read low 0.988 | S. cerevisiae deletion strains, locus YOR001W, strain rrp6, active compounds read low 0.991 | S. cerevisiae deletion strains, locus YOR061W, strain CKA2, active compounds read low 1 | S. cerevisiae deletion strains, locus YOR069W, strain VPS5, active compounds read low 0.986 | S. cerevisiae deletion strains, locus YOR070C, strain gyp1, active compounds read low 1.02 | S. cerevisiae deletion strains, locus YOR080W, strain dia2, active compounds read low 1.03 | S. cerevisiae deletion strains, locus YOR083W, strain WHI5 (second series), active compounds read low 0.991 | S. cerevisiae deletion strains, locus YOR083W, strain WHI5, active compounds read low 0.998 | S. cerevisiae deletion strains, locus YOR106W, strain vam3, active compounds read low 1.04 | S. cerevisiae deletion strains, locus YOR136W, strain idh2, active compounds read low 1 | S. cerevisiae deletion strains, locus YOR144C, strain elg1, active compounds read low 1 | S. cerevisiae deletion strains, locus YOR184W, strain ser1, active compounds read low 1 | S. cerevisiae deletion strains, locus YOR231W, strain MKK1, active compounds read low 1 | S. cerevisiae deletion strains, locus YOR265W, strain rbl2, active compounds read low 1.02 | S. cerevisiae deletion strains, locus YOR270C, strain vph1, active compounds read low 1.08 | S. cerevisiae deletion strains, locus YOR290C, strain snf2, active compounds read low 1.04 | S. cerevisiae deletion strains, locus YOR316C, strain cot1, active compounds read low 0.988 | S. cerevisiae deletion strains, locus YPL051W, strain arl3, active compounds read low 1.04 | S. cerevisiae deletion strains, locus YPL078C, strain atp4, active compounds read low 1.04 | S. cerevisiae deletion strains, locus YPL106C, strain sse1, active compounds read low 1.04 | S. cerevisiae deletion strains, locus YPL240C, strain hsp82, active compounds read low 1.01 | S. cerevisiae deletion strains, locus YPL241C, strain CIN2, active compounds read low 0.995 and 0.99 | S. cerevisiae deletion strains, locus YPL256C, strain CLN2, active compounds read low 1.05 | S. cerevisiae deletion strains, locus YPR119W, strain clb2, active compounds read low 0.988 | S. cerevisiae deletion strains, locus YPR141C, strain kar3, active compounds read low 0.981 | S. cerevisiae deletion strains, locus YPR163C, strain tif3, active compounds read low 0.988 | S. cerevisiae deletion strains, locus YPR167C, strain met16, active compounds read low 0.983 | S. cerevisiae deletion strains, strain wtn01, active compounds read low 0.984 | S. cerevisiae strains, strain wild type, active compounds read low 0.992

Source: PubChem BioAssay AID1159580 (chemical genetic matrix, 2015)
